# Records with an inconclusive call do not appear. Activity calls are given as the source filed them. How the source made its calls: active means hit-call score of the fitted dose curve at least 0.9, where 1 is the maximum; inconclusive means response in the unintended direction; inactive means score below 0.9.
# Experiments:
# [1] = biological target: human Serotonin, 5-Hydroxytryptamine Receptor 3 (5HT3), HTR3A (gene 3359) (UniProt P46098); experiment: NVS_LGIC_h5HT3: NovaScreen (NVS) Ligand-Gated Ion Channel Assay for human Serotonin, 5-Hydroxytryptamine Receptor 3 (5HT3) (AID 2283325)
# Method in brief: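 Radioligand displacement binding to human 5-HT3 from HEK293 membranes, read by filter-based scintillation counting after 1 h. Screen at 25 uM in duplicate; chemicals passing threshold were retested in concentration-response up to 50 uM.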
# [2] = biological target: rat Glutamate, AMPA Site (AMPA), Gria1 (gene 50592) (UniProt P19490); experiment: NVS_LGIC_rAMPA: NovaScreen (NVS) Ligand-Gated Ion Channel Assay for rat Glutamate, AMPA Site (AMPA) (AID 2283324)
# Method in brief: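 Rat forebrain membranes; radioligand binding read 1 h after dosing by filtration and scintillation counting. Duplicate single-point screen at 25 uM, then concentration-response to 50 uM for threshold hits (e.g. 30% inhibition); loss of signal vs DMSO.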
# NCBI gene 24521 = experiment: NVS_IC_rKATPCh: NovaScreen (NVS) Ion Channel Assay for rat Potassium Channel, ATP-Sensitive (KATPCh) (AID 2283319)
# Method in brief: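 Rat cortical membranes; radioligand binding at ATP-sensitive K channel site, filter-based scintillation counting 2 h after dosing. Single-point duplicate screen at 25 uM, hits rerun in concentration-response up to 50 uM; loss of signal versus DMSO.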
# [3] = biological target: Sodium channel protein type 1 subunit alpha (Rattus norvegicus) (UniProt P04774); experiment: NVS_IC_rNaCh_site2: NovaScreen (NVS) Ion Channel Assay for rat Sodium Channel, Site 2 (NaCh) (AID 2283322);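 further: hit means loss of radioligand binding signal relative to DMSO so AC50 marks displacement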
# Procedure: (§1) NVS_IC_rNaCh_site2 is a biochemical, single-readout assay that uses extracted gene-proteins from Rat forebrain membranes in a tissue-based cell-free assay. Measurements were taken 1 hour after chemical dosing in a 48-well plate.NVS_IC_rNaCh_site2 is one of one assay component(s) measured or calculated from the NVS_IC_rNaCh_site2 assay. It is designed to make measurements of radioligand binding, a form of binding reporter, as detected with scintillation counting signals by Filter-based radiodetection technology.Data from the assay component NVS_IC_rNaCh_site2 was analyzed into 1 assay endpoint. This assay endpoint, NVS_IC_rNaCh_site2, was analyzed in the positive analysis fitting direction relative to DMSO as the negative control and baseline of activity. Using a type of binding reporter, loss-of-signal activity can be used to understand changes in the binding as they relate to the gene Scn1a. Furthermore, this assay endpoint can be referred to as a primary readout, because the performed assay has only produced 1 assay endpoint. To generalize the intended target to other relatable targets, this assay endpoint is annotated to the ion channel intended target family, where the subfamily is sodium channel.
# Binding assays used specific radioligands (tritiated, iodinated) with non-radioactive competitive displacement ligands in agonist or antagonist protocols (as indicated) and various reference compounds and inhibitors to titrate specific binding to receptors and transporters. Most enzyme assays (CYPs, kinases, phosphatases, proteases, HDACs) used recombinant protein and specific substrates (fluorescence mostly, some colorimetric and radioactive) and inhibitors, followed by a biochemical separation of substrate and product. All assays for the biochemical HTS were initially run in duplicate at a single concentration (10 uM for CYP450 assays and 25 uM for all others). […] Each assay was run with positive and negative controls, and concurrent controls on every plate. The follow-up (secondary) screen tested active chemical-pairs in concentration series, as well as a few additional assays not tested in the primary screen, some selected negative inactives, and several cases re-run in the concentration series for confirmatory purposes.
# [4] = biological target: rat Somatostatin Receptor (SST), Sstr1 (gene 25033) (UniProt P28646); experiment: NVS_GPCR_rSST: NovaScreen (NVS) G Protein-Coupled Receptor Assay for rat Somatostatin Receptor (SST) (AID 2283314)
# Procedure: as §1, with “NVS_GPCR_rSST” for “NVS_IC_rNaCh_site2”, “96-well plate.NVS_GPCR_rSST” for “48-well plate.NVS_IC_rNaCh_site2”, “NVS_GPCR_rSST,” for “NVS_IC_rNaCh_site2,”, “Sstr1.” for “Scn1a.”, “gpcr” for “ion channel”, “rhodopsin-like receptor.” for “sodium channel.”
# Binding assays used specific radioligands (tritiated, iodinated) with non-radioactive competitive displacement ligands in agonist or antagonist protocols (as indicated) and various reference compounds and inhibitors to titrate specific binding to receptors and transporters. Most enzyme assays (CYPs, kinases, phosphatases, proteases, HDACs) used recombinant protein and specific substrates (fluorescence mostly, some colorimetric and radioactive) and inhibitors, followed by a biochemical separation of substrate and product. All assays for the biochemical HTS were initially run in duplicate at a single concentration (10 uM for CYP450 assays and 25 uM for all others). […]
# [5] = biological target: rat Neonicotinoid receptor (NNR), Chrna7 (gene 25302) (UniProt Q05941); experiment: NVS_LGIC_rNNR_BungSens: NovaScreen (NVS) Ligand-Gated Ion Channel Assay for rat Neonicotinoid receptor (NNR) (AID 2283315)
# Procedure: NVS_LGIC_rNNR_BungSens is a biochemical, single-readout assay that uses extracted gene-proteins from Rat cortical membranes in a tissue-based cell-free assay. Measurements were taken 2.5 hours after chemical dosing in a 48-well plate.NVS_LGIC_rNNR_BungSens is one of one assay component(s) measured or calculated from the NVS_LGIC_rNNR_BungSens assay. It is designed to make measurements of radioligand binding, a form of binding reporter, as detected with scintillation counting signals by Filter-based radiodetection technology.Data from the assay component NVS_LGIC_rNNR_BungSens was analyzed into 1 assay endpoint. This assay endpoint, NVS_LGIC_rNNR_BungSens, was analyzed in the positive analysis fitting direction relative to DMSO as the negative control and baseline of activity. Using a type of binding reporter, loss-of-signal activity can be used to understand changes in the binding as they relate to the gene Chrna7. Furthermore, this assay endpoint can be referred to as a primary readout, because the performed assay has only produced 1 assay endpoint. To generalize the intended target to other relatable targets, this assay endpoint is annotated to the ion channel intended target family, where the subfamily is ligand-gated ion channel.
# Binding assays used specific radioligands (tritiated, iodinated) with non-radioactive competitive displacement ligands in agonist or antagonist protocols (as indicated) and various reference compounds and inhibitors to titrate specific binding to receptors and transporters. Most enzyme assays (CYPs, kinases, phosphatases, proteases, HDACs) used recombinant protein and specific substrates (fluorescence mostly, some colorimetric and radioactive) and inhibitors, followed by a biochemical separation of substrate and product. All assays for the biochemical HTS were initially run in duplicate at a single concentration (10 uM for CYP450 assays and 25 uM for all others). […] Each assay was run with positive and negative controls, and concurrent controls on every plate. […]
# [6] = biological target: rat Vasopressin 1 Receptor (V1), Avpr1a (gene 25107) (UniProt P30560); experiment: NVS_GPCR_rV1: NovaScreen (NVS) G Protein-Coupled Receptor Assay for rat Vasopressin 1 Receptor (V1) (AID 2283316)
# Method in brief: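 Radioligand binding on rat liver membranes, 1.5 h incubation, filter-based scintillation counting. Single 25 uM screen in duplicate; chemicals meeting threshold (e.g. 30% inhibition) run in concentration-response up to 50 uM.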
# [7] = biological target: rat Opioid Receptor, Non-selective Binding, Oprm1 (gene 25601) (UniProt P33535); experiment: NVS_GPCR_rOpiate_NonSelective: NovaScreen (NVS) G Protein-Coupled Receptor Assay for rat Opioid Receptor, Non-selective Binding (AID 2283318)
# Method in brief: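 Rat forebrain membranes, cell-free radioligand binding with filter-based scintillation counting, read 1.5 h after dosing. Primary screen in duplicate at 25 uM; actives retested in concentration series. Loss of signal versus DMSO baseline scored.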
# [8] = NVS_IC_rCaDHPRCh_L: NovaScreen (NVS) Ion Channel Assay for rat Calcium Channel, Type L, Dihydropyridine Site (CaDHPRCh_L) (AID 2283320)
# Method in brief: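 Radioligand binding to dihydropyridine site on rat cortical membranes, filter-based scintillation counting, 1 h after dosing. Screened in duplicate at 25 uM; actives rerun in concentration-response up to 50 uM. Loss of signal versus DMSO baseline.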
# [9] = biological target: bovine Gamma-Aminobutyric Acid Type A Receptor BDZ, alpha 5 site (GABARa5), GABRA5 (gene 523515) (UniProt Q08E50); experiment: NVS_LGIC_bGABARa5: NovaScreen (NVS) Ligand-Gated Ion Channel Assay for bovine Gamma-Aminobutyric Acid Type A Receptor BDZ, alpha 5 site (GABARa5) (AID 2283323)
# Method in brief: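 Radioligand competitive displacement binding on bovine hippocampal membranes, read 1 hr after dosing by filter-based scintillation counting. Primary screen at 25 uM in duplicate; actives (e.g. ≥30% inhibition) then run in concentration-response up to 50 uM.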
# human Serotonin, 5-Hydroxytryptamine Receptor 3 (5HT3), HTR3A (gene 3359), sequence (P46098 whole entry, looked up): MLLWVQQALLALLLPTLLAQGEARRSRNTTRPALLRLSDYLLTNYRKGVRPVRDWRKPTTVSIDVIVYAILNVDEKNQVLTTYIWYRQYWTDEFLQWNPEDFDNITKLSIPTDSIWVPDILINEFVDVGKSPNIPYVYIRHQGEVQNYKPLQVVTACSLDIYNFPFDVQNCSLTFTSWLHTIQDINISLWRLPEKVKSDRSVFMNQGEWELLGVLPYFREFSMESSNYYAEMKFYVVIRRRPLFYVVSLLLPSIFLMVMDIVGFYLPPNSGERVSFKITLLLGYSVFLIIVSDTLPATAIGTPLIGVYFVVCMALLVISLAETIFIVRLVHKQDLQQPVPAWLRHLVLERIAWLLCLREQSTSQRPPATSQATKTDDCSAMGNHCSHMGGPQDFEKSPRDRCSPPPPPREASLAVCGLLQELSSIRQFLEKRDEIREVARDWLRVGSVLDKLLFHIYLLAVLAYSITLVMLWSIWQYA
# rat Opioid Receptor, Non-selective Binding, Oprm1 (gene 25601), sequence (P33535 whole entry, looked up): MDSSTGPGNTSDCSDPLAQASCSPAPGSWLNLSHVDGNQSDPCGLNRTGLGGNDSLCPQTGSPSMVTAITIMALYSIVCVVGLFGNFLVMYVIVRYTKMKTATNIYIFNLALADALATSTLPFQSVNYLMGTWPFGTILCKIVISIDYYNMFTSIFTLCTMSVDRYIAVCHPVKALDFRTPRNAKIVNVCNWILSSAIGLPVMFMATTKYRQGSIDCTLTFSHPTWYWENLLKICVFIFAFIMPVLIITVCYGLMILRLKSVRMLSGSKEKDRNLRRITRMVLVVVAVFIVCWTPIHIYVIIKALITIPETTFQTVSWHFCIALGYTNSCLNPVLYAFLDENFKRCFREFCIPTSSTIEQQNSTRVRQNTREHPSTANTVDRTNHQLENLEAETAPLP
# rat Glutamate, AMPA Site (AMPA), Gria1 (gene 50592), sequence (P19490 whole entry, looked up): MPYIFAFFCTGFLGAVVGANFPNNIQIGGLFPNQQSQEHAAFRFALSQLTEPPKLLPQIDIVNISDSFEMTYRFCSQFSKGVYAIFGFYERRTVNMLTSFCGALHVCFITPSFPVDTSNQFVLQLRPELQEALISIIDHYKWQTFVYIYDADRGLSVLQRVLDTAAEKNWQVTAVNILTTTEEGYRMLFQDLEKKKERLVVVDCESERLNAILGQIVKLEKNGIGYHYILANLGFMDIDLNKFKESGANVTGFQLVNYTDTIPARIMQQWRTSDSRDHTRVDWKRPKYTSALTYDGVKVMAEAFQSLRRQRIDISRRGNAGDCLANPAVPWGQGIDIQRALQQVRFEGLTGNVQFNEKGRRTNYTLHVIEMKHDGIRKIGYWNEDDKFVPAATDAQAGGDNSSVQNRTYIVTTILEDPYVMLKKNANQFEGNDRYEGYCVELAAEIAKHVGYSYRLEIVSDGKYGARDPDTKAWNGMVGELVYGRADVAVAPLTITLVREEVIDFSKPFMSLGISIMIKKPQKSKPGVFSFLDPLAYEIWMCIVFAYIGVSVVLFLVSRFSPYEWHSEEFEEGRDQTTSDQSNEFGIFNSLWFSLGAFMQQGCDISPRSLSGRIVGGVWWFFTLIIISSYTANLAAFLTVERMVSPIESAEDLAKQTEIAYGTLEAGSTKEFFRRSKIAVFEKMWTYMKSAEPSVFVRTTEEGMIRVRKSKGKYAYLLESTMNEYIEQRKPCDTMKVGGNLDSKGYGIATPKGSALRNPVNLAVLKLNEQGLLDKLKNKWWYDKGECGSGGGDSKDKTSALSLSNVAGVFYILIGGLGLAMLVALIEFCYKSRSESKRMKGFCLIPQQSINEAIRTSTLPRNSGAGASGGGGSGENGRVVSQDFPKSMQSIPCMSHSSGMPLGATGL
# rat Neonicotinoid receptor (NNR), Chrna7 (gene 25302), sequence (Q05941 whole entry, looked up): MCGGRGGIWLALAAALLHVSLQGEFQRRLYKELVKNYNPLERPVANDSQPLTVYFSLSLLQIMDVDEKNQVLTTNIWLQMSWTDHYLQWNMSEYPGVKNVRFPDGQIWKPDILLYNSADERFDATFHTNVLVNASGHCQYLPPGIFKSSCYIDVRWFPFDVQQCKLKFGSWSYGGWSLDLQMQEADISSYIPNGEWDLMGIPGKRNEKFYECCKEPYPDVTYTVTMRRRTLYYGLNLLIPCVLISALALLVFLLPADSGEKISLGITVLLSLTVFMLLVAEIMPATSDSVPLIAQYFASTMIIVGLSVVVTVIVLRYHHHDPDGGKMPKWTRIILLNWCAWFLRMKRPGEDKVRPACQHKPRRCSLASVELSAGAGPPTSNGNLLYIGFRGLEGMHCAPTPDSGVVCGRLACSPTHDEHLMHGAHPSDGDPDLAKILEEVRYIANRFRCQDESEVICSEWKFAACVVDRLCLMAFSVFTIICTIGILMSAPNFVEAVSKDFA
# bovine Gamma-Aminobutyric Acid Type A Receptor BDZ, alpha 5 site (GABARa5), GABRA5 (gene 523515), sequence (Q08E50 whole entry, looked up): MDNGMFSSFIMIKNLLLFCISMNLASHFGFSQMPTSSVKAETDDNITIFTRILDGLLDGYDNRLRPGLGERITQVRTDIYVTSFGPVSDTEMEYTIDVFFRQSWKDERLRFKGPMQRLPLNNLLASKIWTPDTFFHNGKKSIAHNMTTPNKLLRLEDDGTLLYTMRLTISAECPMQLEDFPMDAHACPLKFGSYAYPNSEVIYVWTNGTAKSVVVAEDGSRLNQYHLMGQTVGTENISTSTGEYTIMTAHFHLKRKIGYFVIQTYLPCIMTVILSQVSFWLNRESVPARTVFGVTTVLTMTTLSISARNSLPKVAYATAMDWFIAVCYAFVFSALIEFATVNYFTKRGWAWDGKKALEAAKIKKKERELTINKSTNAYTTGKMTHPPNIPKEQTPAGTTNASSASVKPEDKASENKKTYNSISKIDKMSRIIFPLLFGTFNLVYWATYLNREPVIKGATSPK
# rat Vasopressin 1 Receptor (V1), Avpr1a (gene 25107), sequence (P30560 whole entry, looked up): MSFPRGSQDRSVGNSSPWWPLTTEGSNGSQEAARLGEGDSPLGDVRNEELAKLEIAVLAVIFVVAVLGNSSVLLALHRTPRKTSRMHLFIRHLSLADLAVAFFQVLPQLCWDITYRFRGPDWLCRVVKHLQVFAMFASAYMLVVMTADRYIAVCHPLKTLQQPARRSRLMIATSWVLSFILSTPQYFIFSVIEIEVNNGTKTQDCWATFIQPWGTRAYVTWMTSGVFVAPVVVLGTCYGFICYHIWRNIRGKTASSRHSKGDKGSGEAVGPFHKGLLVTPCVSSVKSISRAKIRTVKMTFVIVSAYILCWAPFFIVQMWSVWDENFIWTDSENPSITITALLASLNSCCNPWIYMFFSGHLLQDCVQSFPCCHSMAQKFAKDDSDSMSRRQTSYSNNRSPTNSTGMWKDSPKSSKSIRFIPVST
# rat Somatostatin Receptor (SST), Sstr1 (gene 25033), sequence (P28646 whole entry, looked up): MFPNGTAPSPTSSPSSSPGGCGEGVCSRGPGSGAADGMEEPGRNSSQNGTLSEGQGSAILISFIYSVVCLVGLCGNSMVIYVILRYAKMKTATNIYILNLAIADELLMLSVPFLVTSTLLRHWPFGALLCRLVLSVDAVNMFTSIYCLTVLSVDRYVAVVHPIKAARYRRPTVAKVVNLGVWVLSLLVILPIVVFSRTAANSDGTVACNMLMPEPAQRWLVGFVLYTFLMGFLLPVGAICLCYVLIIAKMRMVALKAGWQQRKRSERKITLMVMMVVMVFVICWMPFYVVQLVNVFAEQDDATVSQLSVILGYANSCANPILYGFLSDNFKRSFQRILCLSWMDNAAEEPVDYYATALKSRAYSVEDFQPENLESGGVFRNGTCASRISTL
smiles,measurement,setting,value
CCCCCCCCCCCCCCCCOS(=O)(=O)O,AC50,[1],17.3 µM (active)
COCc1nnc(-c2ccc[n+]([O-])c2)n1-c1c(Cl)c(Cl)cc2[nH]c(=O)c(=O)[nH]c12,AC50,[2],12.6 µM (active)
O=C1CN(N=Cc2ccc([N+](=O)[O-])o2)C(=O)N1,outcome,[2],inactive
same,outcome,[1],inactive
Cc1ccc(S(=O)(=O)NC(=O)NN2CCCCCC2)cc1,AC50,NCBI gene 24521,3.58 µM (active)
NC(=O)N1c2ccccc2C=Cc2ccccc21,outcome,[3],inactive
CCCCCCCCCC,AC50,[4],2.19 µM (active)
same,outcome,[5],inactive
same,AC50,[6],25 µM (active)
same,outcome,[3],inactive
same,outcome,[2],inactive
C=CCc1cc(S(=O)(=O)c2ccc(O)c(CC=C)c2)ccc1O,AC50,[7],13.1 µM (active)
same,AC50,[8],8.51 µM (active)
same,AC50,[3],22.5 µM (active)
OCCOCCOCCO,outcome,[2],inactive
Cc1ncc([C@@H](CCCCCCc2ccc3c(n2)NCCC3)CC(=O)O)cn1,AC50,[7],25 µM (active)
CCn1nc(C)c2c1C(=O)NCC(c1ccc(O)cc1)=N2,outcome,[7],inactive
same,outcome,NCBI gene 24521,inactive
same,outcome,[8],inactive
same,outcome,[3],inactive
same,outcome,[1],inactive
O=C(O)c1cccc(C(=O)O)c1,outcome,NCBI gene 24521,inactive
O=c1[nH]cnc2c1ncn2[C@H]1CC[C@@H](CO)O1,outcome,[1],inactive
CCOc1ccc2[nH]cc(C(=O)NCc3ccccc3)c(=O)c2n1,AC50,[9],0.0253 µM (active)
CCN(CC)C(=S)SSC(=S)N(CC)CC,AC50,[6],15.6 µM (active)
same,outcome,[2],inactive
same,outcome,[1],inactive
CCCOc1ccc(S(=O)(=O)N2CCN(CC)CC2)cc1-c1nc2c(CC)n(Cc3ccccn3)nc2c(=O)[nH]1,outcome,[9],inactive
COc1cc(C(C)C)c2c(c1)S(=O)(=O)N(COc1cc(=O)n3cccc(OCCN4CCCCC4)c3n1)C2=O,outcome,[5],inactive
same,AC50,[3],4.01 µM (active)

# Reference: PubChem BioAssay (EPA / NIEHS)
